Unmarked numbers belong to inactive results. Active and inactive are the calls of the source.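 The calls were made as follows: active = GFP response vs DMSO above 150% with enough events counted; inconclusive = fewer than 70 events counted for a yeast strain; inactive = the rest.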

The assay in a line: MEP2-GFP expression modulation in yeast, confirmation, flow cytometry, third cherry pick, S. cerevisiae (AID 504321).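 Also: median per-cell GFP fluorescence by flow cytometry across all yeast cells; ratio of sample to DMSO median GFP so 100% equals the DMSO level.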 The settings on record: S. cerevisiae MEP2-GFP strain, 3 h, at 10 µM, hits give high values.
`COc1ccc(Nc2nc(NN)nc(C)c2[N+](=O)[O-])cc1`: the GFP response vs DMSO is 101%. Next, `COc1cccc2c(=O)c(C(=O)O)c[nH]c12`: 116%; `CCCCC(=O)NCCc1cc2c(OC)ccc(OC)c2[nH]c1=O`: 108%; `COc1ccc(OC)c2c(C)cc(C)nc12`: 108%. Next, `Cc1ccc(Nc2nc(N)[nH]c(=O)c2N=O)cc1`: 108%; `C[n+]1cccc2cccc([O-])c21`: 116%; `Nc1cc(C(=O)O)c(N)c2c1C(=O)c1ccccc1C2=O`: 110%.

On to `CC1=CN2C(=N)/C(=C/c3ccco3)C(=O)N=C2S1`, for which the GFP response vs DMSO is 105%. On to `CC(=O)Nn1cnc2c(c1=O)C1(CCCCC1)Cc1ccccc1-2`, for which the GFP response vs DMSO was 114%. Next, `OCc1ccc(O)c2ncccc12`: 99%; `COc1ccc(OC)c2c(=O)cc(C(=O)O)[nH]c12`: 105%; `C/C(=C\C(=O)c1ccccc1)Nc1ccc(O)cc1`: 105%. On to `COc1ccc(N/C(C)=C/C(=O)c2ccccc2)cc1`, for which the GFP response vs DMSO is 103%. Next, `Nn1cnc2c(c1=O)C1(CCCCC1)Cc1ccccc1-2`: 116%; `COc1ccc(N/C=C/C(=O)c2ccc(Cl)cc2)cc1`: 116%; `Nc1ncnc(Nc2cc(Cl)cc(Cl)c2)c1[N+](=O)[O-]`: 108%. As for `Nc1cccc2c1C(=O)c1ccc(Cl)cc1C2=O`, the figure is 116%; as for `CNc1nc(N)c([N+](=O)[O-])c(Nc2ccccc2OC)n1`, 105%. Next, `COc1ccccc1-c1cc(C(F)(F)F)nc(S(C)(=O)=O)n1`: 142%; `Nc1c(C(=O)O)ccc2c1C(=O)c1ccccc1C2=O`: 127%. Regarding `CCOC(=O)CS(=O)(=O)c1nc(-c2ccccc2)cc(C(F)(F)F)n1`, the GFP response vs DMSO was 151% (active).

Regarding `O=C(O)c1ccc2cccc(O)c2n1`, the GFP response vs DMSO is 110%. As for `Cc1cccc(N/C=C/C(=O)c2ccc(Cl)cc2)c1`, the figure is 112%; as for `COc1ccccc1Nc1nc(NCCO)nc(N)c1[N+](=O)[O-]`, 105%; as for `OCCNc1ncnc2ccc(Br)cc12`, 101%.

Turning to `Cn1c(NCCCO)nc2c(c1=O)C1(CCCCC1)Cc1ccccc1-2`, the GFP response vs DMSO was 112%. Next, `FC(F)Oc1cccc2cccnc12`: 110%; `O=C(Nc1ccccc1)O/N=C1\CCCCC1c1ccc([N+](=O)[O-])cc1[N+](=O)[O-]` (centres undefined): 105%; `O=C(Nc1cccc(Cl)c1)ON=C1c2ccccc2-c2ccccc21`: 110%. As for `CCc1sc(C(=O)Nc2nc(-c3ccccn3)cs2)cc1C`, the figure is 114%; as for `NC(=O)c1ccnc2c(O)cccc12`, 108%. As for `Cc1ccc(-c2cc(C(F)F)nc(S(C)(=O)=O)n2)cc1`, the figure is 121%; as for `O=C(O)CCCCCNc1ncnc2ccc(Br)cc12`, 101%; as for `C=CCNc1nc(N)c([N+](=O)[O-])c(Nc2ccccc2OC)n1`, 103%.

Turning to `C/C(=C\C(=O)c1ccccc1)Nc1cccc(O)c1`, the GFP response vs DMSO was 110%. Next, `CC1=CN2C(=N)/C(=C/c3ccc(C)o3)C(=O)N=C2S1`: 105%; `CN1CCN(C(=O)c2cc(COc3ccc(F)cc3Cl)on2)CC1c1ccccc1` (centres undefined): 101%; `Oc1ccc(F)c2cccnc12`: 116%. Next, `Oc1ccc(Cl)c2cccnc12`: 101%.

(Values after PubChem BioAssay AID504321 (NMMLSC, 2011).)
